In the antibiotic and cytotoxicity screens of Wong et al. (2023):
The whole screen tested about 39,000 compounds, of which about 500 (1.3%) were called active. What follows is part of a selection rich in actives, with near analogues and random picks from the rest.

Each molecule was assayed on S. aureus RN4220 (assay: growth inhibition call (relative growth <= 0.2)). Settings: 50 µM.

Growth inhibition call, inactive:
C[C@@H]1CN([C@H](C)CO)C(=O)c2cc(NC(=O)C3CCCCC3)ccc2O[C@@H](C)CCCCO[C@H]1CN(C)C(=O)Nc1ccc(F)cc1
COc1ccc(S(=O)(=O)Nc2ccc3c(c2)CC(=O)N([C@H](C)CO)C[C@@H](C)[C@H](CN(C)S(=O)(=O)c2ccc(F)cc2)O3)cc1
N#C/C(=C\c1ccc(C(F)(F)F)cc1)c1c[nH]c2ccccc12
O=C(NCC(F)(F)F)[C@H]1[C@H](CO)[C@H]2Cn3c(cccc3=O)[C@@H]1N2C(=O)C1CCC1
C[C@@H]1CN([C@@H](C)CO)C(=O)c2cc(NS(=O)(=O)c3ccccc3)ccc2O[C@@H](C)CCCCO[C@@H]1CN(C)Cc1ccc2c(c1)OCO2
CCS(=O)(=O)N1C[C@]2(CN(C2)S(=O)(=O)c2cn(cn2)C)c2c([nH]c3cc(ccc23)OC)[C@H]1CO
C[C@@H]1CN([C@H](C)CO)S(=O)(=O)c2ccc(C#CC(C)(C)O)cc2O[C@H]1CN(C)Cc1ccccc1
C[C@@H]1CN([C@H](C)CO)S(=O)(=O)c2ccc(C#CCN(C)C)cc2O[C@H]1CN(C)Cc1ccc2c(c1)OCO2
COC1=C2C[C@@H](C)C[C@H](OC)[C@H](O)[C@@H](C)/C=C(\C)[C@H](OC(N)=O)[C@@H](OC)/C=C\C=C(/C)C(=O)NC(=CC1=O)C2=O
COc1ccc2c3c([nH]c2c1)[C@@H](CO)N(C[C@]13CCN(CC1)C(=O)NC(C)C)C(=O)CN1CCOCC1
Cc1ccc(S(=O)(=O)N(C)C[C@H]2OCCCC[C@H](C)Oc3ccc(NC(=O)Nc4c(C)noc4C)cc3C(=O)N([C@H](C)CO)C[C@@H]2C)cc1
CC(=O)OC1CC(OC(C)=O)C2(C)C(CC(OC(C)=O)C3(C)C4=CC(=O)OC(c5ccoc5)C4(C)CCC32)C1(C)C (stereo not drawn)
C[C@H]1CCCC[C@]12NC(=O)NC2=O
NCCCC[C@H](NC(=O)[C@@H]1CCCN1C(=O)[C@@H]1CSSC[C@H](N)C(=O)N[C@@H](Cc2ccccc2)C(=O)N[C@@H](Cc2ccccc2)C(=O)NC(CCC(N)=O)C(=O)N[C@@H](CC(N)=O)C(=O)N1)C(=O)NCC(N)=O (stereo partly drawn)
O=C(CCCN1CCC(O)(c2ccc(Cl)cc2)CC1)c1ccc(F)cc1
Cc1cccc(OC[C@@H](O)CN)c1
Clc1ccc(COC(Cn2ccnc2)c2ccc(Cl)cc2Cl)cc1.O=[N+]([O-])O (stereo not drawn)
COc1ccc(NC(=O)N(C)C[C@@H]2OCCCC[C@H](C)Oc3ccc(NC(=O)Cc4ccccc4)cc3C(=O)N([C@@H](C)CO)C[C@@H]2C)cc1
Cc1cnccc1CN1C[C@H](C(=O)O)CC1=O
C[C@@H]1CN([C@@H](C)CO)C(=O)Cc2cc(NC(=O)c3ccncc3)ccc2O[C@@H]1CN(C)S(=O)(=O)c1ccc(F)cc1
CC1=C(C(=O)O)N2C(=O)[C@@H](NC(=O)[C@H](N)c3ccccc3)[C@H]2SC1
Cc1noc(C)c1NC(=O)Nc1cccc2c1O[C@H](CN(C)C(=O)Nc1ccc(C(F)(F)F)cc1)[C@H](C)CN([C@H](C)CO)C2=O
O=C(C[C@H]1C[C@@H]2c3cc(NC(=O)NC4CCCC4)ccc3O[C@@H]2[C@H](CO)O1)NCCN1CCCCC1
O=C(C[C@@H]1CC[C@@H]2[C@H](COC[C@H](O)CN2C(=O)Nc2ccc(C(F)(F)F)cc2)O1)NCCc1ccncc1
C[C@@H]1CN([C@@H](C)CO)C(=O)c2cccc(NC(=O)C3CC3)c2O[C@@H]1CN(C)C(=O)NC1CCCCC1
C[C@@H]1CN([C@H](C)CO)C(=O)c2cccc(NS(=O)(=O)c3ccccc3)c2O[C@H]1CN(C)C(=O)Nc1cccc2ccccc12
COc1ccc(S(=O)(=O)N(C)C[C@H]2Oc3ccc(NC(=O)C4CC4)cc3C(=O)N([C@@H](C)CO)C[C@@H]2C)cc1
C[C@H](O)C#Cc1cnc2c(c1)C(=O)N([C@@H](C)CO)C[C@@H](C)[C@H](CN(C)Cc1cncnc1)O2
Cc1noc(C)c1S(=O)(=O)Nc1cccc2c1O[C@@H](CN(C)S(=O)(=O)c1cccs1)[C@@H](C)CN([C@H](C)CO)C2=O
Cc1n[nH]c(=S)[nH]c1=O
C[C@@H]1CCCCO[C@H](CN(C)C(=O)CCC(F)(F)F)[C@@H](C)CN([C@@H](C)CO)C(=O)c2cc(NS(=O)(=O)c3ccc(F)cc3)ccc2O1
COCC#Cc1cnc2c(c1)C(=O)N([C@H](C)CO)C[C@H](C)[C@@H](CN(C)C(=O)c1ccc3c(c1)OCO3)O2
Nc1nc(/C(=C/CC(=O)O)C(=O)N[C@@H]2C(=O)N3C(C(=O)O)=CCS[C@H]23)cs1
C[C@@H]1CCCCO[C@H](CN(C)C(=O)Nc2ccc3c(c2)OCO3)[C@H](C)CN([C@H](C)CO)C(=O)c2cc(NS(=O)(=O)c3ccc(F)cc3)ccc2O1
C[C@@H]1CN([C@@H](C)CO)C(=O)c2cc(NC(=O)Nc3ccc(F)cc3)ccc2O[C@@H](C)CCCCO[C@@H]1CN(C)Cc1ccccc1
CCCCCCC#C[Si](O[C@H](c1ccccc1)c1cn(Cc2cccc(Cl)c2)nn1)(C(C)C)C(C)C
COc1ccc(NC(=O)N(C)C[C@@H]2OCCCC[C@H](C)Oc3ccc(NC(=O)c4ccccc4)cc3C(=O)N([C@@H](C)CO)C[C@@H]2C)cc1
Cc1ccc(S(=O)(=O)N(C)C[C@H]2Oc3c(NS(=O)(=O)c4cn(C)cn4)cccc3C(=O)N([C@@H](C)CO)C[C@H]2C)cc1
Cc1nccn1-c1ccc(CN)cc1
Cc1ccc(C(C)C)cc2c(C)ccc1-2
Cc1cc(O)cc(=O)[nH]1
O=C(O)c1cn(C2CC2)c2cc(N3CCC(O)(COc4ccc(N5C[C@H](CO)OC5=O)cc4F)CC3)c(F)cc2c1=O
C/C=C\C1=C(C(=O)O)N2C(=O)[C@H](NC(=O)[C@@H](N)c3ccc(O)cc3)[C@@H]2SC1
Cc1cccc2c1OCC[C@@H](N)C2=O
COC(=O)c1c2oc(c1C(=O)OC)C(=O)N[C@H](Cc1ccccc1)Cn1cc(nn1)[C@@H](Cc1ccccc1)NC(=O)N[C@@H](COC(=O)NCCCCCC(=O)NO)CC2
C[C@H](CO)N1C[C@H](C)[C@H](CN(C)Cc2ccncc2)Oc2ccc(NC(=O)Nc3cccc4ccccc34)cc2CC1=O
C[C@H](CO)N1C[C@H](C)[C@H](CN(C)Cc2cccc(F)c2)Oc2cc(C#CC3CC3)ccc2S1(=O)=O
COc1ccc(S(=O)(=O)Nc2ccc3c(c2)C(=O)N([C@H](C)CO)C[C@@H](C)[C@@H](CN(C)C(=O)C2CCCCC2)OCCCC[C@@H](C)O3)cc1
C[C@@H](O)[C@@H](O)[C@@H](O)C/C=N/NC(=O)CCCCCCC(=O)NO
Cc1ccc(S(=O)(=O)N(C)C[C@H]2Oc3c(NS(=O)(=O)c4ccc(F)cc4)cccc3C(=O)N([C@@H](C)CO)C[C@H]2C)cc1
O=C(C[C@@H]1CC[C@H]2[C@@H](COC[C@H](O)CN2C(=O)Nc2ccc(C(F)(F)F)cc2)O1)NCc1ccncn1
C[C@H](CO)N1C[C@H](C)[C@@H](CN(C)C(=O)C2CCOCC2)Oc2ncc(C#Cc3ccccc3F)cc2C1=O
C[C@@H]1CCCCO[C@@H](CN(C)Cc2ccncc2)[C@@H](C)CN([C@@H](C)CO)C(=O)c2cc(NC(=O)Nc3ccc4c(c3)OCO4)ccc2O1
O=C(C[C@H]1CC[C@@H]2[C@H](COC[C@@H](O)CN2C(=O)Nc2cc(Cl)cc(Cl)c2)O1)N1CCOCC1
CO[C@@H]1CN(C)C(=O)c2cc(NS(C)(=O)=O)ccc2OC[C@@H](C)N(C(=O)C2CCCCC2)C[C@@H]1C
CC(=O)Nc1ncc([N+](=O)[O-])s1

Growth inhibition call, active:
C[C@H]1COc2c(C3(N)CC3)c(F)cc3c(=O)c(C(=O)O)cn1c23
O=C1O[C@H](c2ccccc2)[C@H](c2ccccc2)N2[C@H]1[C@@H](C(=O)O)[C@]1(C(=O)Nc3ccc(C#CC4=CCCCC4)cc31)[C@H]2c1ccccc1OCCO
C=C[C@]1(C)C[C@@H](OC(=O)CS[C@@H]2C[C@H]3CC[C@@H](C2)N3C)[C@]2(C)[C@H](C)CC[C@]3(CCC(=O)[C@H]32)[C@@H](C)[C@@H]1O
CC1(C)SC2C(NC(=O)Cc3ccccc3)C(=O)N2C1C(=O)[O-].[K+] (stereo not drawn)
C[C@@H]1CN([C@H](C)CO)C(=O)CCCn2nncc2CO[C@H]1CN(C)C(=O)Nc1ccc(C(F)(F)F)cc1
CC(C)(Sc1cc(C(C)(C)C)c(O)c(C(C)(C)C)c1)Sc1cc(C(C)(C)C)c(OCC(=O)O)c(C(C)(C)C)c1
CO[C@H](CN(C)S(=O)(=O)c1cn(C)cn1)[C@H](C)CN(C(=O)Nc1ccc(C(F)(F)F)cc1)[C@@H](C)CO
COc1cccc(OC)c1C(=O)NC1C(=O)N2C1SC(C)(C)C2C(=O)[O-].[Na+] (stereo not drawn)
CON=C(C(=O)NC1C(=O)N2C(C(=O)[O-])=C(COC(N)=O)CSC12)c1ccco1.[Na+] (stereo not drawn)
Cl.NC1CCN(c2c(F)cc3c(=O)c(C(=O)O)cn(C4CC4)c3c2Cl)C1 (stereo not drawn)
Cc1onc(-c2ccccc2Cl)c1C(=O)NC1C(=O)N2C1SC(C)(C)C2C(=O)[O-].[Na+] (stereo not drawn)
N[C@@H](C(=O)N[C@@H]1C(=O)N2C(C(=O)O)=C(Cl)CC[C@H]12)c1ccccc1
